# Results published in PubChem BioAssay AID2639 (National Center for Advancing Translational Sciences (NCATS), 2010).
# Calls of active or inactive are those of the source. Where a call stands in place of a potency, no number is given. Calls follow the shape of the full dose curve.
# Assay: Platelet Aggregation Secondary Assay for Inhibitors of Platelet Integrin alphallb-beta3
# Details: platelet-rich plasma, ADP-induced aggregation, absorbance 563 nm
# Description: NIH Molecular Libraries Probe Production Network [MLPCN] NIH Chemical Genomics Center [NCGC] MLPCN Grant: 1 R03 MH083257-01 Assay Provider: Barry Coller, Rockefeller University NCGC Assay Overview: The alphaIIbbeta3 receptor plays a vital role in hemostasis and thrombosis, where receptor deficiency causes the hemorrhagic disorder, Glanzmann thrombasthenia, and uncontrolled receptor activation causes thrombosis and blood vessel occlusion. Small molecule inhibitors of alphaIIbbeta3, tirofiban and eptifibatide, have undesirable side effects thought to arise from conformational changes in alphaIIbbeta3. These changes transiently activate the receptor to cause spontaneous platelet aggregation and thrombus formation. […] This secondary assay measures platelet aggregation (Blue et al., 2008). Platelets are induced to aggregate and aggregation is tracked by the change in absorbance over time. Inhibitors of alphaIIbbeta3 block platelet aggregation and decrease the rate of change in absorbance.
# NCGC Assay Protocol Summary: Untreated 96-well polystyrene plates (Nunc, Rochester, NY) were blocked for at least 1 hour with HBMT (138 mM NaCl, 12 mM NaHCO3, 10 mM HEPES, 2.7 mM KCl, 0.4 mM NaH2PO4, 0.1% glucose, 0.35% BSA, pH 7.4). Compounds (33 uL in HBMT) and citrated platelet-rich plasma (67 uL) were added to the wells. After plates equilibrated at 37 C in the plate reader (SpectraMax; Molecular Devices, Sunnyvale, CA) for 10 minutes, aggregation was initiated by adding ADP (5 uM final concentration; Chrono-Log Corp, Havertown, PA). Absorbance (Abs) was measured at 563 nm every 10 seconds with 3 seconds of shaking between determinations for 8 minutes. Reference Blue R, Murcia M, Karan C, Jirouskova M, and Coller BS. Application of high-throughput screening to identify a novel alphaIIb-specific small- molecule inhibitor of alphaIIbbeta3-mediated platelet interaction with fibrinogen. Blood. 2008, 111(3):1248-56
Compound,outcome,Potency
Cc1nn2c(=O)cc(N3CCNCC3)nc2s1,inactive,–
CCc1nn2c(=O)cc(N3CCN(C)CC3)nc2s1,inactive,–
CCc1nn2c(=O)c(F)c(N3CCNCC3)nc2s1,–,8.3 µM (active)
CCc1nn2c(=O)c(C)c(N3CCNCC3)nc2s1,inactive,–
CCc1nn2c(=O)cc(N3CCNCC3)nc2s1,–,8.4 µM (active)
O=c1cc(N2CCNCC2)nc2sc(C3CC3)nn12,inactive,–
